Bioassay records: PubChem BioAssay, National Center for Advancing Translational Sciences (NCATS)
SARS PLP yeast = qHTS of Yeast-based Assay for SARS-CoV PLP. Potency, µM (doses to about 32.9 µM), without a hit: top-dose activity, positive = growth rescue, most hits filed as activators. 0.19% of 330,000 active. S. cerevisiae expressing SARS-CoV PLpro, growth rescue. AID 485353, 2010; calls by dose curve; note: potency is the fitted concentration of half-maximal effect; 0% is about no effect; nearly all actives have a fitted effect of over 55% in size
Shiga inhibitor = A qHTS for Small Molecule Inhibitors of Shiga Toxin; Vero cells, Shiga toxin protein synthesis inhibition reporter; inhibition, % at 38.7 µM; 9.2% of 290,000 active; in the data active = inhibition mostly above about 28%, no sharp cut-off; inactive = mostly below about 43%; note: 0% is about no effect
NS1 function inh = qHTS Assay for Inhibitors of Influenza NS1 Protein Function | 0.4% of 270,000 active | Potency, µM (highest dose often 46.1 µM), for the others: at the highest dose activity, positive = more growth; calls by dose curve; note: potency is the fitted concentration of half-maximal effect; actives are rising curves; nearly all actives have a fitted effect of over 50% in size
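Compounds were scored for reversing the slow growth caused by influenza A NS1 in S. cerevisiae, measured by optical density at 600 nm. Assay medium contained 2% galactose at pH 6.0; NS1-free yeast of the same strain were the positive control.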
Cycloheximide cs = Cycloheximide Counterscreen for Small Molecule Inhibitors of Shiga Toxin; 12% of 300,000 active; cell reporter, cycloheximide protein synthesis inhibition counterscreen; max response, %; in the data active = max response mostly above about 13%, no sharp cut-off; inactive = mostly below about 14%; note: read at 38.3 µM for the half of the compounds with a filed dose; 0% is about no effect
Pf growth 48h = Primary qHTS for delayed death inhibitors of the malarial parasite plastid, 48 hour incubation | P. falciparum luciferase growth in erythrocytes, 48 h | Potency, µM (top dose mostly 28.7 µM), for inactives: at the highest dose activity change, negative = inhibition, hits mostly inhibitors | 5.9% of 310,000 active; note: potency is the fitted concentration of half-maximal effect; % is set by controls: 0 for no effect and ±100 for the full control effect
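Parasite viability was followed by luminescence of a genomically integrated firefly luciferase. Cultures held 0.1% parasitemia at 2% hematocrit (final), incubated under 5% CO2 at 37 C.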
Pf growth 96h = Primary qHTS for delayed death inhibitors of the malarial parasite plastid, 96 hour incubation. Potency, µM (top dose mostly 28.7 µM), inactives show at the highest dose activity change, negative = inhibition, actives largely listed as inhibitors. 6.9% of 320,000 active. P. falciparum luciferase reporter growth, 96 h; note: potency is the fitted concentration of half-maximal effect; % is set by controls: 0 for no effect and ±100 for the full control effect
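Compounds incubated with erythrocytes infected by luciferase-expressing P. falciparum (2% hematocrit, 0.05% parasitemia final) for 96 hours, 37 C in 5% CO2. Growth inhibition scored as decreased luciferase luminescence.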
Active calls of the source: *; ? = inconclusive; · = not tested or not shown; + = active, no number; [ ] = another dose, or the depositor's remark. In the library only some 21% were active in any assay of this set; here they are far more common. Unless noted, calls come from the whole dose curve; as a rule, active = well fitted inhibition curve with a large enough effect; inconclusive = small, poorly fitted or top-dose-only effect, or another doubt; inactive = no such curve, though single readings can be large or run the other way.

SMILES	SARS PLP yeast	Shiga inhibitor	NS1 function inh	Cycloheximide cs	Pf growth 48h	Pf growth 96h
Cc1cc(C)c2ccc(=O)n(CC(=O)N/N=C/c3ccccc3Cl)c2n1	-1%	-1	?	2	2.6µM*	4%
CCN(CC)S(=O)(=O)c1ccc2oc(C(=O)NC3CCCc4ccccc43)c(C)c2c1 (configuration not stated)	-8%	31	?	6	5.2µM*	·
Cc1cc(NC(=O)CCC(=O)N(CC(=O)NCC2CCCO2)c2ccc(C)c(C)c2)no1 (configuration not stated)	7%	-11	-3%	-5	-6%	-17%
CCCn1c(-c2ccc[nH]c2=O)nc2cc(C)c(C)cc21	0%	72*	5%	38*	157%	55%
O=C1/C(=C/c2ccco2)Cc2ccccc21	-35%	78*	-18%	54*	44%	?
COc1cc(NC(=S)NC(=O)c2ccc(C(C)(C)C)cc2)ccc1NC(=O)c1cccs1	23%	-12	10%	-4	?	?
COC(=O)c1ccc(C)c(NC(=O)CCSc2ccccc2)c1	6%	-3	7%	9	3%	1%
CCc1cc(=O)oc2c(C)c(OCC(=O)NCC3CCC(C(=O)O)CC3)ccc12 (configuration not stated)	7%	-6	12%	2	-7%	?
Cc1ccc(C2c3[nH]c4ccccc4c3C[C@H]3C(=O)N(c4ccccc4C(=O)N4CCC[C@H]4C(=O)O)C(=O)N23)cc1 (some centres not stated)	6%	3	15%	-2	?	10µM*
O=C(CNCc1ccccc1)Nc1ccc(Cl)cc1	-1%	79*	-8%	28*	-7%[0.00184 µM]	76%
O=C(O)c1nc(-c2ccccc2)n(-c2ccccc2)n1	17%	13	0%	-2	-8%	41%
O=C(OCC(=O)N1CCN(c2ccccc2)CC1)c1cccs1	1%	·	·	·	6%	41%
O=C1C(c2[nH]c3ccc(S(=O)(=O)O)cc3c2O)=Nc2ccc(S(=O)(=O)O)cc21	·	-3	·	11	·	·
O=C(NCC1OCCCN1S(=O)(=O)c1cc(F)ccc1F)C(=O)NC1CCCC1 (configuration not stated)	1%	-9	18%	-2	-25%	0%
COc1ccc(S(=O)(=O)N(CC(=O)NN=C2CCN(C)CC2)c2ccc(C)cc2)cc1OC	-7%	-36	27%	-3	6%	5%
COc1ccc(/C=C2\SC(=O)N(CC(=O)NNC(=O)c3ccccc3O)C2=O)cc1	7%	4	23%	1	30%	3.3µM*
Cc1cc(C)c2nc(NNC(=O)c3ccc(S(=O)(=O)N4CCCCC4)cc3)sc2c1	?	-10	17%	7	?	4.7µM*
Cc1ccc(C(=O)c2oc3nc(C)cc(C)c3c2N)cc1	-1%	6	-14%	13	-7%	-18%
N#CCC(=N)N1CCN(c2ccccc2Cl)CC1	-5%	+	-4%	-1	1%	29%
O=C(c1cc(F)ccc1F)C1CCCN(Cc2cccn2-c2ccccn2)C1 (configuration not stated)	4%	-7	2%	-2	?	?
O=C(NCc1ccccc1)c1cc2ccccc2o1	-20%	66	13%	22*	40%	·
COc1ccc(Nc2ncnc3sc(-c4ccccc4)cc23)cc1	-8%	-27	-4%	-6	?	-2%
COc1ccc(OC)c(C(=O)NC2CC(C)(C)Cc3c2cnn3-c2ccccc2)c1 (configuration not stated)	-50%	-5	-15%	7	?	4%
NC1=C(O)C(=O)C(c2ccccc2)O1 (configuration not stated)	0%	-4	-4%	11	18%	3%
NC(=O)Nc1ccc(C(=O)OCC(=O)N2CCCC2=O)cc1	-6%	·	·	·	-5%	0%
SMILES	SARS PLP yeast	Shiga inhibitor	NS1 function inh	Cycloheximide cs	Pf growth 48h	Pf growth 96h
CCOC(=O)c1ccc(NC(=O)Cn2cccc2)cc1	?	27	-13%	25	35%	?
O=C(CNC(=O)c1ccco1)NNC(=O)c1n[nH]c(=O)c2ccccc12	0%	·	·	·	·	·
O=C(NC(=S)NCCCN1CCOCC1)c1ccc([N+](=O)[O-])cc1	9%	-13	4%	1	22%	?
COc1ccc(N=C2C(=Nc3ccc(OC)cc3)N(c3ccc(OC)cc3)C(=S)N2C)cc1	-2%	19	-11%	-2	5.2µM*	·
CCC(=O)N1CCN(c2ccc(NC(=S)NC(=O)COc3ccccc3)cc2)CC1	-2%	2	8%	-3	-10%	15µM*
COc1ccc(-c2sc3ccc(N4CCOCC4)cc3c2C#CC(C)(C)O)cc1	-2%	·	·	·	?	2.6µM*
CC1CCC(N2CCNCC2)CC1 (configuration not stated)	1%	-5	-2%	-1	11%	15µM*
Cc1nnc(SC(C)C(=O)Nc2c(C)n(C)n(-c3ccccc3)c2=O)n1N (configuration not stated)	0%	14	-2%	5	27%	30%
CCOC(=O)c1sc(-c2ccccc2)cc1N	-13%	116*	-11%	59*	146%	·
Cc1cccc(NC(=S)NN2CCOCC2)c1C	12%	15	7%	9	·	?
COc1ccccc1C(=O)Nc1ccc2nc3n(c(=O)c2c1)CCCC3	-2%	23	-2%	2	?	0.52µM*
Cc1cccc(NCc2ccc(N(C)C)cc2)n1	10%	91*	3%	45*	44%	?
CC1CCCN(CCOc2ccc3ccccc3c2Br)C1 (configuration not stated)	0%	43*	-7%	14	?	?
CC(=O)c1cccc(NC(=O)c2cc(Cl)sc2Cl)c1	-15%	39*	0%	25*	55%	97%
O=C1CCC/C(=N\NC(=O)c2ccc(CSc3cccc4cccnc34)cc2)C1	2%	3	·	-1	93%	?
NS(=O)(=O)c1ccc(CCNc2nc(CN3CCCCC3)nc3sc4c(c23)CCC4)cc1	2%	-3	-6%	-7	12µM*	6.6µM*
c1ccc(-c2c3ccccc3nc3[nH]c4ccccc4c23)cc1	-16%	-15	0%	-2	?	?
COc1ccc(-c2cc(C(=O)NCC3CCCO3)c3ccccc3n2)cc1 (configuration not stated)	-8%	29	·	16	50%	19%
O=[N+]([O-])c1ccc(CN2CCN(Cc3c[nH]c4ccccc34)CC2)cc1	-4%	12	·	-1	?	?
O=S(=O)(Nc1ccc2c(c1)OCO2)c1ccc(Cl)cc1F	0%	·	·	·	-5%	13%
CCN1CCN(C(C(=O)NC2CCCC2)c2ccc(Cl)cc2)CC1 (configuration not stated)	-3%	0	0%	0	·	12µM*
CC1Cc2ccccc2N1C(=O)CSc1nnc(-c2ccc(S(=O)(=O)N3CCOCC3)cc2)n1C (configuration not stated)	17%	-10	-6%	-3	?	?
